From PubChem BioAssay (NCI)
The panel holds about 83,000 compounds, 20% with a hit somewhere; the sample as a whole holds those more often.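 Cell lines were cultured in 96-well plates, exposed to a single compound concentration, and assessed for percent growth 48 hours later.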 Unmarked numbers belong to inactive results. Active and inactive are the calls of the source. How the source made its calls: active means growth percent below 10; inactive means the rest.

What was measured:
Assay in all cases: NCI-60 one-dose screen, 48 h (100 = growth as untreated, 0 = no growth, -100 = all killed)
Details in all cases: 10 µM unless noted
NCI-H23 lung = tested on: NCI-H23 lung
NCI-H322M lung = tested on: NCI-H322M lung
HOP-62 NSCLC = tested on: HOP-62 NSCLC
NCI-H460 lung = tested on: NCI-H460 lung
NCI-H522 lung = tested on: NCI-H522 lung
A549/ATCC NSCLC = tested on: A549/ATCC NSCLC
786-0 renal = tested on: 786-0 renal
MALME-3M melanoma = tested on: MALME-3M melanoma
MDA-MB-231 breast = tested on: MDA-MB-231 breast
RXF 393 renal = tested on: RXF 393 renal
SF-268 CNS = tested on: SF-268 CNS
SF-295 CNS = tested on: SF-295 CNS
SF-539 CNS = tested on: SF-539 CNS
UACC-257 melanoma = tested on: UACC-257 melanoma
M14 melanoma = tested on: M14 melanoma
HCT-15 colon = tested on: HCT-15 colon
COLO 205 colon = tested on: COLO 205 colon
DU-145 prostate = tested on: DU-145 prostate
K-562 leukemia = tested on: K-562 leukemia

SMILES	growth (NCI-H23 lung)	growth (NCI-H322M lung)	growth (HOP-62 NSCLC)	growth (NCI-H460 lung)	growth (NCI-H522 lung)	growth (A549/ATCC NSCLC)	growth (786-0 renal)	growth (MALME-3M melanoma)	growth (MDA-MB-231 breast)	growth (RXF 393 renal)	growth (SF-268 CNS)	growth (SF-295 CNS)	growth (SF-539 CNS)	growth (UACC-257 melanoma)	growth (M14 melanoma)	growth (HCT-15 colon)	growth (COLO 205 colon)	growth (DU-145 prostate)	growth (K-562 leukemia)
Cn1cc(-c2nc(-c3c[nH]c4ncc(F)cc34)cs2)c2cccnc21	92.1%	107%	108%	96.3%	140%	107%	94.4%	101%	68.8%	98.3%	116%	107%	113%	119%	86.6%	97.1%			
c1ccc(Nc2nnc(-c3cc(-c4cccnc4)n(-c4ccccc4)n3)s2)cc1	78.6%	109%	99.1%	80.5%	71%	74.1%	77.1%	83.3%	35.6%	71.8%	113%	40.8%	104%	139%		8.1% (active)	83.3%	94.3%	36.1%
Nc1nc2ncc(CCNc3ccc(C(=O)NC(CCC(=O)O)C(=O)O)cc3)nc2c(=O)[nH]1 (configuration not stated)	43.3%	122%	90.6%	108%	28%		93.1%	118%	115%		110%	113%	94.3%	75.2%	114%	98.2%	118%	109%	127%
c1cnc2n[nH]c(Nc3ncnc4c3sc3ncccc34)c2c1	82.4%	106%	90.8%	96%	82.1%	87.3%	106%	92.9%	97.4%	99.6%	108%		105%	90.3%	97.4%	95.1%	107%	115%	86.8%
COc1cc2c(cc1OC)C1CCN3C(=O)CCC3N1CC2 (configuration not stated)	99.3%	124%	121%	107%	107%	113%	103%	117%	116%	106%	103%	113%	118%	108%	116%	110%		111%	
O=C1C(Cl)=C(N=Nc2c(Cl)c(O)c3ccccc3c2O)C(=O)c2ccccc21	68.2%	45%	52.1%	55.7%	72.7%	51.9%	98.4%	43.1%	61.2%	88.5%	77.9%	33.2%	96.2%		59.5%	61.7%	86.7%	81.3%	37.1%
COc1ccc(-c2nn(-c3ccccc3)cc2/C=C2\SC(=S)N(CCc3ccc(O)cc3)C2=O)cc1	89.2%	88.6%	97.1%	81.7%	64.7%	81.2%	93.7%	85.1%	75.4%	92.5%	81.4%	80.2%	87.2%	93.7%	91.3%	77.7%		93.3%	66%
Fc1ccc(-c2nc(Nc3ccc(-c4nc5ccccc5[nH]4)cc3)nc(N3CCOCC3)n2)cc1	-83.4% (active)	-92.8% (active)	-73.9% (active)	-80.3% (active)	-73.9% (active)	-75.2% (active)	-94.5% (active)	-73.4% (active)	-76.7% (active)	-91.1% (active)	-82.7% (active)	-94.4% (active)	-92.7% (active)		-82.6% (active)	-92.6% (active)	-68.4% (active)	-94% (active)	-100% (active)
COc1cc(/C=C/C(=O)c2c(-c3ccc(Cl)cc3)nc3sc(C)nn23)cc(OC)c1OC	84.3%	87.5%	98.8%	97.2%	-20.1% (active)	83.8%	81.4%		72.2%		88.6%	76.2%	95.8%	81.9%	75.8%	60.2%	100%	90.2%	31.1%
COc1ccc(-c2cc(Cc3cccs3)c(=O)n(Cn3ccc4ccccc43)n2)cc1	105%	110%	105%	115%	95.5%	104%	110%	106%	100%	116%	110%	101%	101%	103%	106%	98.4%		110%	105%
O=C(/C=C/c1cc2ccccc2[nH]c1=O)c1ccc(Cl)cc1	25.7%	62.4%	44.4%	12%	-57.5% (active)	42.1%	43%	46.4%	32.2%	12.9%	30.7%	42.7%		45.3%	44.7%	41.6%	49.4%	12.4%	17.1%
O=C1Cc2cc(CCn3cncn3)c(Cl)cc2N1	24.1%	92.7%	69.6%	83.9%	32.8%	59.8%	94.7%	93.8%	56%	62%	110%	69.3%		51.7%	24%	54.6%		96.5%	
Cc1cc2c(cc1[N+](=O)[O-])NC(CNC(C)C)CC2 (configuration not stated)	93.9%		103%	107%	105%	104%	92.9%	117%	107%	117%	95.1%	102%	103%	106%	92%	102%	120%	105%	96.5%
Clc1ccc(CCC(Cn2ccnc2)Sc2c(Cl)cccc2Cl)cc1 (configuration not stated)	42.5%	81.3%	83%	47.3%	20.3%	61.2%	56.4%	60.3%	55.5%	67.4%	87.1%	43.4%	91.5%	83.4%	54.9%	34%	57.7%	94.2%	30.5%
CC(C)(C)c1cc(O)c(O)c(C(C)(C)C)c1	48.4%	63.5%	64.7%	14.7%		20.9%	52.2%	67%	61.1%	65%	53.2%		40.6%	80.5%	51.9%	26.7%		68.7%	3.38% (active)
